Potency and affinity values are given separately. Inconclusive results are not listed. The source made the active and inactive calls. Unless noted, no rule for the calls is given here.
How the values were obtained:
[1] = RMG-1 ovarian cancer cell viability loss – cherry-pick, dose response (AID 687029;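 active = signal drop whose fitted half-maximal concentration is at most twice the top valid dose, in every test run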;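 also: cells exposed to compound for 96 hours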)
[2] = IOSE-T80 viability loss, PAX8-independent line – cell-based, cherry-pick, selectivity assay for PAX8 inhibitor project, dose response (AID 687032;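 active = fitted half-maximal concentration for viability loss no higher than twice the top valid dose, in every repeat run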;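 also: cells exposed to compound for 96 h before reading; 0% = neutral control wells and -100% = 2 µM mitoxantrone kill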)
[3] = general cell-killing toxicity readout – plate reader, dry powder samples, cytotoxicity control for PAX8 inhibitor project, dose response (AID 743021)
[4] = IGROV1 cell killing – plate reader, dry powder samples, PAX8 inhibitor project, dose response (AID 743043);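 also: more negative means fewer viable cells or more cytotoxicity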
[5] = toxicity toward immortalized ovarian surface epithelium – cell-based, plate reader, dry powder samples, cytotoxicity control for PAX8 inhibitor project, dose response (AID 743045);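 also: 0% = neutral control median and -100% = positive control median; more negative values mean more cell killing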
[6] = A2780 cell killing – plate reader, dry powder samples, cytotoxicity control, dose response (AID 743046);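 also: 0% = neutral control wells and -100% = cytotoxic reference compound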
[7] = OVCAR-3 cell viability loss – plate reader, dry powder samples, PAX8 inhibitor project, dose response (AID 743044); details: max activity: at 35 µM, active compounds read low unless noted
[8] = A549 cell cytotoxicity, dose response, cytotoxicity control, plate reader, cherry-pick, antagonist series (AID 743412);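 also: 0% = neutral control wells and -100% = positive control wells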
[9] = toxicity toward HepG2 liver cells – cell-based, plate reader, cherry-pick, antagonist series, cytotoxicity control, dose response (AID 743416);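 also: 0% = neutral control wells and -100% = positive control wells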
[10] = OVCAR8 cell viability loss – plate reader, dry powder samples, PAX8 project, dose response (AID 743197)

Measured: max activity

CCOCCCNC(=O)c1ccc2c(c1)N=C(CC)c1cc(Br)ccc1S2
inactive: [1] | [2] | [3]

COc1cc(-c2cnc3c(NC=O)cc(-c4ccc(C)cc4)cn23)cc(OC)c1OC
inactive: [1] | [2] | [3]

CC(C)(C)C(=O)Nc1ccc(NC(=O)c2ccco2)nc1
inactive: [1] | [2] | [3]

COc1cc(C2C3=C(Nc4ncnn42)c2ccccc2CC3)cc(OC)c1OC (stereo not given)
inactive: [1] | [2] | [3]

COc1ccccc1NS(=O)(=O)c1cccc(C(=O)N/N=C/c2ccc([N+](=O)[O-])o2)c1
inactive: [1] | [2] | [3]

Cc1ccc(S(=O)(=O)CCC(=O)c2ccc(F)cc2)cc1
inactive: [1] | [2] | [3]

O=C(NCCN1C(=O)S/C(=C\c2ccc(OC(F)F)cc2)C1=O)c1cnccn1
inactive: [1] | [2] | [3]

Cc1cccc(C)c1NS(=O)(=O)c1ccc(-c2cnc(C3CC3)o2)cc1
inactive: [1] | [2] | [3]

Oc1ccc(N=Nc2ccccc2C(F)(F)F)c2cccnc12
inactive: [1] | [2] | [3]

C=CC(=O)N=c1sc2ccccc2n1-c1ccccc1
inactive: [1] | [2] | [3]

Cc1ccc(S(=O)(=O)Nc2ccc3c(c2)C(=O)N([C@H](C)CO)C[C@H](C)[C@@H](CN(C)Cc2ccc(C(F)(F)F)cc2)OCCCC[C@H](C)O3)cc1
inactive: [1] | [2] | [3]

C[C@H]1CCCCO[C@@H](CN(C)Cc2ccc(C(F)(F)F)cc2)[C@@H](C)CN([C@@H](C)CO)C(=O)c2cc(NC(=O)Nc3ccc(F)cc3)ccc2O1
inactive: [1] | [2] | [3] | [4] | [5] | [6]

C[C@H](CO)N1C[C@H](C)[C@H](CN(C)Cc2ccc(C(F)(F)F)cc2)OCCCC[C@H](C)Oc2ccc(NC(=O)CCC(F)(F)F)cc2C1=O
inactive: [1] | [2] | [3] | [4] | [5] | [6]

Cc1ccccc1OCC(=O)Nc1cccc(C(=O)O)c1
inactive: [1] | [2] | [3] | [4] | [7] | [5] | [6] | [8] | [9]

C[C@H]1CN([C@@H](C)CO)S(=O)(=O)c2ccc(C#Cc3ccc(F)cc3)cc2O[C@H]1CN(C)C(=O)NC1CCCCC1
inactive: [1] | [2] | [3] | [4] | [5] | [6] | [10]

C[C@@H]1CCCCO[C@H](CN(C)CC2CCCCC2)[C@H](C)CN([C@@H](C)CO)C(=O)c2cc(NS(=O)(=O)c3ccc(Cl)cc3)ccc2O1
inactive: [1] | [2] | [3] | [4] | [7] 13.1% [at 0.5 µM, active compounds read low] | [5] | [6] | [10]

C[C@H]1CCCCO[C@H](CN(C)C(=O)Nc2ccc(C(F)(F)F)cc2)[C@@H](C)CN([C@@H](C)CO)C(=O)c2cc(NS(=O)(=O)c3ccc(F)cc3)ccc2O1
inactive: [1] | [2] | [3] | [4] | [7] 19.1% [at 4.2 µM, active compounds read low] | [5] | [6]

COc1ccc(CCN2C(=O)CSC2=S)cc1OC
inactive: [1] | [2] | [3] | [4] | [7] | [6]

C[C@@H]1CN([C@H](C)CO)C(=O)c2cc(NC(=O)CCC(F)(F)F)ccc2O[C@@H](C)CCCCO[C@@H]1CN(C)Cc1ccc(C(F)(F)F)cc1
inactive: [1] | [2] | [3] | [4] | [5]

C[C@@H]1CCCCO[C@H](CN(C)C(=O)Nc2ccc(C(F)(F)F)cc2)[C@@H](C)CN([C@@H](C)CO)C(=O)c2cc(NS(=O)(=O)c3ccccc3)ccc2O1
inactive: [1] | [2] | [3] | [4] | [7] 27.6% [at 0.26 µM, active compounds read low] | [5] | [6] | [10]

C[C@@H]1CCCCO[C@H](CN(C)Cc2ccc(Cl)c(Cl)c2)[C@H](C)CN([C@@H](C)CO)C(=O)c2cc(NC(=O)Nc3ccc(C(F)(F)F)cc3)ccc2O1
inactive: [1] | [2] | [3] | [4] | [5] | [6]

CC1(C)CC(=O)c2sc(NC(=O)CCS(=O)(=O)c3ccccc3)nc2C1
inactive: [1] | [2] | [3] | [4] | [7] | [6]

C[C@H](CO)N1C[C@H](C)[C@@H](CN(C)C(=O)Nc2cccc3ccccc23)OCCCC[C@H](C)Oc2ccc(NC(=O)c3ccncc3)cc2C1=O
inactive: [1] | [2] | [3] | [4] | [7] -25.1% | [5] | [6] | [10]

COc1ccc(S(=O)(=O)Nc2ccc3c(c2)C(=O)N([C@H](C)CO)C[C@@H](C)[C@@H](CN(C)Cc2ccc(C(F)(F)F)cc2)OCCCC[C@H](C)O3)cc1
inactive: [1] | [2] | [3] | [4] | [5] | [6] | [10]

C[C@@H]1CCCCO[C@H](CN(C)C(=O)Nc2ccc(F)cc2)[C@@H](C)CN([C@@H](C)CO)C(=O)c2cc(NS(=O)(=O)c3ccc(Cl)cc3)ccc2O1
inactive: [1] | [2] | [3] | [4] | [5] | [6]

C[C@@H]1CN([C@@H](C)CO)C(=O)c2cc(NC(=O)Nc3ccc(F)cc3)ccc2O[C@@H](C)CCCCO[C@@H]1CN(C)Cc1ccc(C(F)(F)F)cc1
inactive: [1] | [2] | [3] | [4] | [5]

O=C1/C(=C/c2cccc(Br)c2)SC(=S)N1CCC(=O)N(CCO)c1ccccc1
inactive: [1] | [2] | [3] | [4] | [7] | [5] | [6]

Reference: PubChem BioAssay
